Results filed as inconclusive are left out. Activity calls are given as the source filed them. Unless noted, calls follow the shape of the dose curve; as a rule, active = well fitted curve in the direction sought with a large enough effect; inconclusive = small, poorly fitted or top-dose-only effect, or another doubt; inactive = no such curve, though single readings can be large; an effect the other way counts as inactive or inconclusive.
Legend:
[1] = target: Cytochrome P450 1A2 (Homo sapiens) (UniProt P05177); experiment: p450-cyp1a2 (AID 410; calls by dose curve; also: potency is read from the fitted curve at half-maximal effect)
Sequence of Cytochrome P450 1A2 (Homo sapiens) (P05177 whole entry, looked up): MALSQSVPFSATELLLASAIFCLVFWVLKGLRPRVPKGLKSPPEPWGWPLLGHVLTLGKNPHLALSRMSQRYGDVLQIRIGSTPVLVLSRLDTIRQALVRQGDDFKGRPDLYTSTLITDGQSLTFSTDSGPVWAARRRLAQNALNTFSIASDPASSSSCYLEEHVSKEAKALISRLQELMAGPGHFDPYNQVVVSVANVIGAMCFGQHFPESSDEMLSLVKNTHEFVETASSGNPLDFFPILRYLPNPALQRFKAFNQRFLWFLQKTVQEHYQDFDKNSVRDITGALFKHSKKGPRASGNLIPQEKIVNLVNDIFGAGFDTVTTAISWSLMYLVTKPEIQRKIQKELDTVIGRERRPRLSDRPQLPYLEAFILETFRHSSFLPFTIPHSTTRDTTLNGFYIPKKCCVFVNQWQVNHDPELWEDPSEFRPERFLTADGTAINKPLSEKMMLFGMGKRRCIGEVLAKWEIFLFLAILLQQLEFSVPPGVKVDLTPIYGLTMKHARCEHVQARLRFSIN
Method in brief: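 O-Demethylation of luciferin 6' methyl ether by human CYP1A2 is monitored as luciferase luminescence. Substrate sits at Km (100uM); enzyme is 20nM. Values are scaled to 57 uM furafylline as maximal inhibition.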

[2] = target: Glucocorticoid receptor (Homo sapiens) (UniProt P04150); experiment: GR-GFP Redistribution (AID 450;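 active = compounds whose dose series gives a full or clear partial fitted curve of increased nuclear translocation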; also: potency is read from the fitted curve at half-maximal effect)
Sequence of Glucocorticoid receptor (Homo sapiens) (P04150 whole entry, looked up, the tested form may be a part): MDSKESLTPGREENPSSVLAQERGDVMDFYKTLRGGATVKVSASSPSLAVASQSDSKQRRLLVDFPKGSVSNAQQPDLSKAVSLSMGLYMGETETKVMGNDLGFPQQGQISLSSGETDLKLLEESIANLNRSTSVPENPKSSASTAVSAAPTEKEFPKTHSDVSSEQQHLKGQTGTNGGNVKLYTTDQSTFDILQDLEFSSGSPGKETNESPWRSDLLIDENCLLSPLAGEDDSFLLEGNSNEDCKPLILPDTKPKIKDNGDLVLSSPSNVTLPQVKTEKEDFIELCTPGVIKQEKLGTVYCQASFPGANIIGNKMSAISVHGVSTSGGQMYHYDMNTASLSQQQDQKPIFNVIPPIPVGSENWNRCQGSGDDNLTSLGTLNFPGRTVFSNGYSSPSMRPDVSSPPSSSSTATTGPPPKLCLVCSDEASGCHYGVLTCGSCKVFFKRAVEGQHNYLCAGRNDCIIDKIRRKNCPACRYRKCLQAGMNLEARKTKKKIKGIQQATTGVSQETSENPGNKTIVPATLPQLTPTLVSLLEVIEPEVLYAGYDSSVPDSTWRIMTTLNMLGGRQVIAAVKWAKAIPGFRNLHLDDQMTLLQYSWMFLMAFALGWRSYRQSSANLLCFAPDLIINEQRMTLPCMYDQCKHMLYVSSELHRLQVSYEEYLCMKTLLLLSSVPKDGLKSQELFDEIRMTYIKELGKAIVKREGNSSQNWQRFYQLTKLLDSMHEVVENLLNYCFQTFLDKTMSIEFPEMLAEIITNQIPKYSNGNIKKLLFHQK

[3] = target: Glucocorticoid receptor (Homo sapiens) (UniProt P04150); experiment: GR-EFC Redistribution (AID 451; calls by dose curve; also: potency is read from the fitted curve at half-maximal effect); settings: CHO-K1 GR-EFC translocation, beta-gal luminescence, 2 h
Method in brief: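 CHO-K1 cells stably expressing nuclear-localized β-gal enzyme acceptor and GR fused C-terminally to the enzyme donor fragment; ligand-driven nuclear translocation restores β-gal by complementation. Compounds titrated up to 46 uM final, 2 h at 37 °C; luminescence read.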

[4] = target: Mitogen-activated protein kinase 10 (Mus musculus) (UniProt Q61831); experiment: JNK3 AlphaScreen Assay (AID 530; active = well fitted curve in either direction with a large enough effect, not every such curve was filed as active;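 also: kinase came from lysate of stimulated human HepG2 cells; signal reports phosphorylation of biotinylated GST-cJun 1-79 at Ser73 with 10 µM ATP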)
Method in brief: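 Phosphorylation of biotinylated GST-cJun(1-79) at Ser73 is measured by AlphaScreen proximity luminescence. Enzyme is JNK3 in HepG2 lysates activated with interleukin-1beta and tumor necrosis factor alpha; ATP is 10 uM final.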

[5] = target: Cytochrome P450 3A4 (Homo sapiens) (UniProt P08684); experiment: qHTS Assay for Inhibitors and Substrates of Cytochrome P450 3A4 (AID 884); also: potency is read from the fitted curve at half-maximal effect; nearly all actives have a fitted effect of over 50% in size
Sequence of Cytochrome P450 3A4 (Homo sapiens) (P08684 whole entry, looked up): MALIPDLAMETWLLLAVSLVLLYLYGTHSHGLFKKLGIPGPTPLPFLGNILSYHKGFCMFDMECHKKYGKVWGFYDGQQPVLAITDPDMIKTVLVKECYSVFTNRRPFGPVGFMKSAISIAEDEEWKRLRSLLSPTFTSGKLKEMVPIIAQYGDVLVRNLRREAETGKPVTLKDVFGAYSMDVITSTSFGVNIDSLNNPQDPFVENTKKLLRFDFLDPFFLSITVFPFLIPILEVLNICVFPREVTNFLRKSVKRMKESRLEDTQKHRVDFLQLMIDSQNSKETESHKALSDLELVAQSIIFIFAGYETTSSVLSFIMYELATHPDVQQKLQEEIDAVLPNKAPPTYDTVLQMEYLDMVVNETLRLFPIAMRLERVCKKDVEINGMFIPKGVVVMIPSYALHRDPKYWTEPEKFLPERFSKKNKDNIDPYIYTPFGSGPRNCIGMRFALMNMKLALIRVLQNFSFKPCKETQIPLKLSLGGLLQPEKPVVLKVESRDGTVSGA
Method in brief: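 Luminescent readout of luciferin produced by CYP3A4 (20 nM) dealkylation of Luciferin-PPXE, 25 uM (its KM). NADPH-driven reaction ran 60 min at RT after 10 min compound preincubation; data scaled to 57 uM ketoconazole as 100% inhibition.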

[6] = target: Cytochrome P450 3A4 (Homo sapiens) (UniProt P08684); experiment: qHTS Assay for Activators of Cytochrome P450 3A4 (AID 885); also: nearly all actives have a fitted effect of over 65% in size
Method in brief: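 Activators are scored by enhanced luminescence from CYP3A4 conversion of luciferin-PPXE (25uM, equal to KM) to luciferin, after 60 min at RT with an NADPH-regenerating system.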

[7] = target: DNA dC->dU-editing enzyme APOBEC-3G (Homo sapiens) (UniProt Q9HC16); experiment: qHTS for inhibitors of Vif-A3G interactions: Validation (AID 588379)
Sequence of DNA dC->dU-editing enzyme APOBEC-3G (Homo sapiens) (Q9HC16 whole entry, looked up): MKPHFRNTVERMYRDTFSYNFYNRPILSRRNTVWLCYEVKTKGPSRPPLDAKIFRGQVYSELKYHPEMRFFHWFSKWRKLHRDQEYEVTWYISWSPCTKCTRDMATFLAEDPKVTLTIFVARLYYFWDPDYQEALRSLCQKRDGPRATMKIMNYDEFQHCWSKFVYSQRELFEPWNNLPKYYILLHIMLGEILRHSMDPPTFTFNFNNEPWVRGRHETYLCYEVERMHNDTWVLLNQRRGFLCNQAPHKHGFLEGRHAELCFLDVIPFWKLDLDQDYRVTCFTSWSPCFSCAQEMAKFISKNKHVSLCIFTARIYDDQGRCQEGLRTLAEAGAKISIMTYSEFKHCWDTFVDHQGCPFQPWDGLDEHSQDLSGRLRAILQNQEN
Method in brief: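 Yellow fluorescence (Ex 488, Em 500-530) of Vif-coexpressing HeLa A3G-eYFP cells, scanned by Acumen cytometer, reports blocked A3G degradation. Cells plated at 700/well overnight at 37 deg C before compound addition, then a further overnight compound incubation at 37 deg C.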

[8] = target: ATP-dependent 6-phosphofructokinase (Trypanosoma brucei brucei) (UniProt O15648); experiment: qHTS Assay to Find Inhibitors of T. brucei phosphofructokinase: hit validation (AID 492961);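 also: luminescence reports ADP formed as PFK phosphorylates fructose-6-phosphate with ATP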
Sequence of ATP-dependent 6-phosphofructokinase (Trypanosoma brucei brucei) (O15648 whole entry, looked up): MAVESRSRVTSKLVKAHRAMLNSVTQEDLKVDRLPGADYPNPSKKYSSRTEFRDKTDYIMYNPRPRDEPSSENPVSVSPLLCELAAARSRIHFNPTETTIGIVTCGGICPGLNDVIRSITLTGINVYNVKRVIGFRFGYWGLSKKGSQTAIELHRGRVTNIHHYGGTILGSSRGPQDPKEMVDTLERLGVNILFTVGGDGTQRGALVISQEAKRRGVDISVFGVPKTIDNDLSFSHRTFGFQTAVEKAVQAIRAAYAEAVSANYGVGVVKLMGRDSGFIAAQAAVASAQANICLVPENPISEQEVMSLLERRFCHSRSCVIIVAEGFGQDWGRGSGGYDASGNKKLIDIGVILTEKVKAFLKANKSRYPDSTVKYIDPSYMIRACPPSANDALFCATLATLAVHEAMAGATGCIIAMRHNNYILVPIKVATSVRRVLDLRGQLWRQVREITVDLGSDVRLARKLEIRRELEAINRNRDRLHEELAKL
Method in brief: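 Reaction: 0.1 M triethanolamine pH 8.0, 5 mM MgCl2, F6P 0.5 mM, ATP 0.1 mM, PFK 1.25 nM, 45 min RT. Read-out: ADP-Glo luminescence. Analysis: concentration-response fits, classed by r2 and efficacy.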

[9] = target: Luciferin 4-monooxygenase (Photinus pyralis) (UniProt P08659); experiment: Biochemical firefly luciferase enzyme assay for NPC (AID 624030);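 also: purified P. pyralis luciferase at 10 nM with luciferin and ATP substrate; nearly all actives have a fitted effect of over 70% in size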
Method in brief: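 Counter-screen for direct inhibition of the luciferase enzyme by approved-drug library compounds, run at 10 nM enzyme in 50 mM Tris acetate (final). Luminescence was read within 5 min of enzyme-buffer addition and normalized to PTC124 versus DMSO (0%).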

[10] = S16 Schwann cell PMP22 intronic element firefly luciferase assay (AID 624032); also: nearly all actives have a fitted effect of over 30% in size
Method in brief: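 Rat S16 Schwann cells stably carrying a PMP22 intronic element-driven Fluc reporter were seeded overnight, then exposed to compounds for 24 h at 37 °C. Luminescence was normalized to PTC124 (positive control) and DMSO (0% activity).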

[11] = S16 Schwann cell PMP22 intronic element beta-lactamase assay (AID 624044; calls by dose curve; also: nearly all actives have a fitted effect of over 15% in size); settings: S16 rat Schwann cells, PMP22 element beta-lactamase FRET, 24 h; ratio activity, negative = inhibition: at 38.3 µM (top of the series)
Method in brief: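 Beta-lactamase reporter under a PMP22 intronic regulatory element in stable S16 rat Schwann cells; 24 h compound exposure. 460 nm blue signal normalized between DMSO (0%) and potassium clavulanate, with 535 nm FRET tracking viability; curves classed by r2 and response.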

[12] = tested on: 7G8; experiment: qHTS profiling for inhibitors of Plasmodium falciparum proliferation (AID 504749); also: nearly all actives have a fitted effect of over 60% in size; also: potency is read from the fitted curve at half-maximal effect; settings: P. falciparum in erythrocytes, SYBR Green DNA, 72 h; series mostly up to 28.7 µM
Method in brief: (§1)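 Quantitative HTS: compounds pinned into medium, infected erythrocytes added (0.3% parasitemia, 2.5% hematocrit), 72 h culture at 37 C under 5% CO2. Saponin/Triton lysis with SYBR Green I, overnight RT, then fluorescence read.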

[13] = tested on: AA1029; experiment: as above; settings: P. falciparum in erythrocytes, SYBR Green DNA, 72 h; series mostly up to 28.7 µM
Method in brief: as §1

[14] = tested on: ATS95; experiment: as above; settings: P. falciparum in erythrocytes, SYBR Green DNA, 72 h; series mostly up to 28.7 µM
Method in brief: as §1

[15] = tested on: C2A; experiment: as above; settings: P. falciparum in erythrocytes, SYBR Green DNA, 72 h; series mostly up to 28.7 µM
Method in brief: as §1

[16] = tested on: CP252; experiment: as above; settings: P. falciparum in erythrocytes, SYBR Green DNA, 72 h; series mostly up to 28.7 µM
Method in brief: as §1

[17] = tested on: CP262; experiment: as above; settings: P. falciparum in erythrocytes, SYBR Green DNA, 72 h; series mostly up to 28.7 µM
Method in brief: as §1

[18] = tested on: ECU; experiment: as above; settings: P. falciparum in erythrocytes, SYBR Green DNA, 72 h; series mostly up to 28.7 µM
Method in brief: as §1

[19] = tested on: JCK; experiment: as above; settings: P. falciparum in erythrocytes, SYBR Green DNA, 72 h; series mostly up to 28.7 µM
Method in brief: as §1

[20] = tested on: PAD; experiment: as above; settings: P. falciparum in erythrocytes, SYBR Green DNA, 72 h; series mostly up to 28.7 µM
Method in brief: as §1

[21] = tested on: PC15; experiment: as above; settings: P. falciparum in erythrocytes, SYBR Green DNA, 72 h; series mostly up to 28.7 µM
Method in brief: as §1

[22] = tested on: PC49; experiment: as above; settings: P. falciparum in erythrocytes, SYBR Green DNA, 72 h; series mostly up to 28.7 µM
Method in brief: as §1

[23] = tested on: SC27B; experiment: as above; settings: P. falciparum in erythrocytes, SYBR Green DNA, 72 h; series mostly up to 28.7 µM
Method in brief: as §1

[24] = tested on: TAB113; experiment: as above; settings: P. falciparum in erythrocytes, SYBR Green DNA, 72 h; series mostly up to 28.7 µM
Method in brief: as §1

[25] = target: Cytochrome P450 2D6 (Homo sapiens) (UniProt P10635); experiment: qHTS Assay for Inhibitors and Substrates of Cytochrome P450 2D6 (AID 891); also: potency is read from the fitted curve at half-maximal effect; nearly all actives have a fitted effect of over 60% in size
Sequence of Cytochrome P450 2D6 (Homo sapiens) (P10635 whole entry, looked up): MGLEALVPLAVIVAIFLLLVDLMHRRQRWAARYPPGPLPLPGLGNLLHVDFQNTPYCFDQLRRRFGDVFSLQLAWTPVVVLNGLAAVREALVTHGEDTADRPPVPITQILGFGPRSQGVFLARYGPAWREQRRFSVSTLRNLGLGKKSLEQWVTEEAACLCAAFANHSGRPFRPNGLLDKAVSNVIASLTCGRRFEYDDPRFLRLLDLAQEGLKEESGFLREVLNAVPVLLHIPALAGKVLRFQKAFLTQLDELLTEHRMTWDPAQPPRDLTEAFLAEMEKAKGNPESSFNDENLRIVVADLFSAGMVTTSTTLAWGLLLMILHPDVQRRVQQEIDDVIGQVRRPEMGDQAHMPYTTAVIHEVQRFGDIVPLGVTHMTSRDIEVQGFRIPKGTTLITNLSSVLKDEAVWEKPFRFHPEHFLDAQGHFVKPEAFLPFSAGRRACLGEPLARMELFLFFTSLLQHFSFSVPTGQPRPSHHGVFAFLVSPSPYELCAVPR
Method in brief: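 Luminescent read-out of luciferin formed by 5 nM human CYP2D6 demethylating 30 uM Luciferin-ME EGE (Km level) over 60 min at room temperature after NADPH regeneration addition. Data normalized to full inhibition by 1.43 uM quinidine.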

[26] = target: Ubiquitin carboxyl-terminal hydrolase 1 (Homo sapiens) (UniProt O94782); experiment: Inhibitors of USP1/UAF1: Pilot qHTS (AID 504865);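 also: rhodamine fluorescence freed from ubiquitin-rhodamine substrate followed over time; top concentration of the series differs between compounds; nearly all actives have a fitted effect of over 35% in size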
Method in brief: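 USP1/UAF1 complex (1nM) preincubated with compound 15 min at room temperature, then Ub-Rho substrate (150nM final) added. Fluorescence read kinetically at 480/540 nm, 6 reads every 60 seconds. Buffer: 50mM HEPES pH 7.8, 0.5mM EDTA, 0.1 mg/ml BSA, 1mM TCEP, 0.01% Tween-20.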

[27] = target: 3',5'-cyclic-AMP phosphodiesterase 4B (Homo sapiens) (UniProt Q07343); experiment: qHTS Assay for Inhibitors of PDE-IV (AID 607; active = well fitted activation curve with a large enough effect in the main read-out, with a control signal flat, not every such curve was filed as active)
Sequence of 3',5'-cyclic-AMP phosphodiesterase 4B (Homo sapiens) (Q07343 whole entry, looked up): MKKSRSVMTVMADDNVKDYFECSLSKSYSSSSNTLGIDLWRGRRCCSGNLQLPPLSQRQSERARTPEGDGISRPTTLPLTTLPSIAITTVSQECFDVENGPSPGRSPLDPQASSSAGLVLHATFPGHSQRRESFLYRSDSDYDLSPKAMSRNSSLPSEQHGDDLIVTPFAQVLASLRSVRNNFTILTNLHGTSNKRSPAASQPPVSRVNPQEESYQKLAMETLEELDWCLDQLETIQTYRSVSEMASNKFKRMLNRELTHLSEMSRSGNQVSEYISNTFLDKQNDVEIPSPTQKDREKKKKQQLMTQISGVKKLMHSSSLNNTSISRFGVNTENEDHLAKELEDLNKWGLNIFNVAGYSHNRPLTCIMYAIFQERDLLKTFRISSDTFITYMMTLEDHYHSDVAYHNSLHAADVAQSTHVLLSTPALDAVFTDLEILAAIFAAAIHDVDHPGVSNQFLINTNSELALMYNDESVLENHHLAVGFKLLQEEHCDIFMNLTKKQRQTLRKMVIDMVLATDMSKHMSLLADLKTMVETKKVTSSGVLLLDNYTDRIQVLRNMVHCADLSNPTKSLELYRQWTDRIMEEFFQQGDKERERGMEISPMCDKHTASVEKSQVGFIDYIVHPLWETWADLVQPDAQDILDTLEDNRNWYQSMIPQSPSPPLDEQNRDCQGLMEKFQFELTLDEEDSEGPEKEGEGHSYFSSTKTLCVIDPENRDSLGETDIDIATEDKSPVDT
Method in brief: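 The readout is membrane depolarisation from a cAMP-sensing CNG channel, detected with a potential dye at ex 535/em 590. Cells were HEK293-derived (endogenous PDE-IV) at 1000 cells/well, titrated up to 22.9 uM final.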

[28] = target: Cytochrome P450 2C9 (Homo sapiens) (UniProt P11712); experiment: qHTS Assay for Inhibitors and Substrates of Cytochrome P450 2C9 (AID 883); also: potency is read from the fitted curve at half-maximal effect; nearly all actives have a fitted effect of over 60% in size
Sequence of Cytochrome P450 2C9 (Homo sapiens) (P11712 whole entry, looked up): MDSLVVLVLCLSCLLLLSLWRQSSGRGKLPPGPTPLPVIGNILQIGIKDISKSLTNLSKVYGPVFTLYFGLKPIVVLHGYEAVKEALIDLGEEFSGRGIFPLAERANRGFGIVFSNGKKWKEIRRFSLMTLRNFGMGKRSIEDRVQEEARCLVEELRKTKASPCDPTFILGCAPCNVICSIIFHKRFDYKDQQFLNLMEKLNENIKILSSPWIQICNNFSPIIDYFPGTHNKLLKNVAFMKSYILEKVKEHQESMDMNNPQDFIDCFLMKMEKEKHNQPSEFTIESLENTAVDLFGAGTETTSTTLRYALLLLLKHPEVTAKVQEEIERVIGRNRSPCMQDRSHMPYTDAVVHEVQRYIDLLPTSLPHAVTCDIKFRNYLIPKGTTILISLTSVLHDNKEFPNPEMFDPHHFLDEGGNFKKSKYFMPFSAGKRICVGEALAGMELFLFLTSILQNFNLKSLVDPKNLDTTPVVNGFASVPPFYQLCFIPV
Method in brief: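 CYP2C9 deoxyluciferin hydroxylation, 37C, 60 min with NADPH regeneration; 10nM enzyme, 100uM Luciferin-H (KM). Glo detection reagent stopped reaction; luminescence normalized to sulphaphenazole (57uM) full inhibition.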

[29] = target: Cytochrome P450 2C19 (Homo sapiens) (UniProt P33261); experiment: qHTS Assay for Inhibitors and Substrates of Cytochrome P450 2C19 (AID 899); also: potency is read from the fitted curve at half-maximal effect; nearly all actives have a fitted effect of over 60% in size
Sequence of Cytochrome P450 2C19 (Homo sapiens) (P33261 whole entry, looked up): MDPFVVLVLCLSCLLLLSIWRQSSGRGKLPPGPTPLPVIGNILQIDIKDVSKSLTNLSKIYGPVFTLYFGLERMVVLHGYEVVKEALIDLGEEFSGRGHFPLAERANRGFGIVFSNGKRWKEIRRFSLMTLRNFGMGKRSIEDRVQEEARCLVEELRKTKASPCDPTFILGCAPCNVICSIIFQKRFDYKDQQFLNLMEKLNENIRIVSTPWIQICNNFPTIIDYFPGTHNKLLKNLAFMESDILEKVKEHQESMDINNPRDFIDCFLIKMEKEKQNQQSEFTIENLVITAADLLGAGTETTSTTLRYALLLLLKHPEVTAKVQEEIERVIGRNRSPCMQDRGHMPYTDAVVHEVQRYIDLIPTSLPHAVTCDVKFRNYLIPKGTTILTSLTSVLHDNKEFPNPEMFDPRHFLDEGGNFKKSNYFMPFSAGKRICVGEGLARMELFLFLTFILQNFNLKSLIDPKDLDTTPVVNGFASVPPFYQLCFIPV
Method in brief: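 In 50mM KPO4, the reaction held 5nM enzyme and KM-level (10uM) Luciferin-H EGE; it ran 60 min at 37C after NADPH regeneration and a 10 min compound preincubation. Luminescence values were scaled to 57uM ketoconazole as complete inhibition.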

Measured: Potency

COc1cc2c(cc1OC)-c1c(OC)c(OC)cc3ccnc(c13)C2=O
inactive: [2] > 46 µM | [3] > 46 µM | [4] | [6] | [7]
active: [1] 0.0794 µM | [5] 2.51 µM

CNc1cc(OC)c(C(=O)N[C@@H]2CCN(Cc3ccccc3)[C@H]2C)cc1Cl
inactive: [2] > 46 µM | [3] > 46 µM | [4] | [8] | [7] | [9] | [10] | [11] | [14] | [15] | [16] | [17] | [18] | [19] | [20] | [21] | [22] | [23] | [24]
active: [1] 31.6 µM | [12] 6.31 µM | [13] 14.1 µM

CN(CCc1ccc(Cl)c(Cl)c1)CCN1CCCCCC1
active: [1] 31.6 µM | [25] 0.126 µM
inactive: [2] > 46 µM | [3] > 46 µM | [4] | [6] | [26] | [7]

COc1cc(C(=O)O[C@@H]2CC(C)=CC[C@@]3(C)CC[C@](O)(C(C)C)[C@H]23)ccc1O
active: [1] 15.8 µM | [28] 15.8 µM
inactive: [2] > 46 µM | [3] > 46 µM | [4] | [27]

CCCc1c(OCCCOc2ccc(OCC(=O)O)cc2)ccc(CC=O)c1O
inactive: [2] > 46 µM | [3] > 46 µM | [4] | [27] | [7]
active: [1] 31.6 µM

COc1ccccc1C[C@@H](Cc1nc2ccccc2[nH]1)c1nc2ccccc2[nH]1
inactive: [2] > 46 µM | [3] > 46 µM | [4] | [27]
active: [1] 10 µM | [28] 12.6 µM | [25] 0.01 µM | [29] 1.58 µM

— PubChem BioAssay (NCATS)
